The structures appear in SMILES notation. Values joined by “and” are separate entries in the source; they are usually repeats but may differ in a detail not shown here. Equal values may be shown once. Among all 16,000 compounds or so, about 2,600 (16%) were called active. Another 20% or so got no clear call; they are omitted. Not all results are given here. Values without a mark were called inactive. The call rests on the fitted dose curve; in most records, active means well fitted curve in the direction sought with a large enough effect; inconclusive means small, poorly fitted or top-dose-only effect, or effect the other way; inactive means no such curve, though single readings can be large or run the other way.

48 molecules from PubChem BioAssay AID1851 (National Center for Advancing Translational Sciences (NCATS), 2009) can be followed below.
On the % scale 0 is the no-effect control and ±100 the full control effect.

The target of this experiment is Cytochrome P450 2D6 (Homo sapiens) (UniProt P10635). Put plainly: Cytochrome panel assay with activity outcomes. As to conditions: recombinant CYP, pro-luciferin dealkylation, luminescence, p450-cyp2d6; series mostly up to 57.1 µM; activity, negative = inhibition: at the top concentration.
Cytochrome P450 2D6 (Homo sapiens), sequence (P10635 whole entry, looked up): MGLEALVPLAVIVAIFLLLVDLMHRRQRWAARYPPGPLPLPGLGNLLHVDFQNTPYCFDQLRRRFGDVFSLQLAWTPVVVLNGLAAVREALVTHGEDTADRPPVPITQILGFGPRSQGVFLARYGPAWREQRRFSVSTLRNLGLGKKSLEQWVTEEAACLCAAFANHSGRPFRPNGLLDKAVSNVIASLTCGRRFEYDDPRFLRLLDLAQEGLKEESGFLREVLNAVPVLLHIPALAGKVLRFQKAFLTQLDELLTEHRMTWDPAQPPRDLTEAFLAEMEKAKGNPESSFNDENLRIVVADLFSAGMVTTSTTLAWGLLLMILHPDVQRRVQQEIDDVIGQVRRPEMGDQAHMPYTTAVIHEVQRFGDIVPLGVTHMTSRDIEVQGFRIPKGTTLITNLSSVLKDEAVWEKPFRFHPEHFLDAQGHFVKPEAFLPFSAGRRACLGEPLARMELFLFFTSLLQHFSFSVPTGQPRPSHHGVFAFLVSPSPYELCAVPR
For `COc1ccc(C(F)(F)F)cc1N/C=C\c1nnnn1-c1ccccc1`, the “activity, negative = inhibition” value is -1.69%.
On the same count and under the same terms, the value for `Cn1c(=O)c(-c2ccc(Cl)cc2)nc2cnc(Oc3ccccc3)nc21` was -0.772%; that for `Nc1nc(N)nc(CCCc2nc(N)nc(N)n2)n1` was 19.1% [at 11.4 µM]; that for `O=C(N/N=C/C1CCCCC1)c1ccccn1` was -25.7%.
Regarding `CCCNC(=O)OC[C@H]1O[C@@H](CCO/N=C2/[C@H]3O[C@@H]3[C@@H](O)[C@H]3[C@H]2CCn2c(=O)n(-c4ccccc4)c(=O)n23)C=C[C@@H]1Oc1ccc(OC)cc1`, the activity, negative = inhibition was 10.6% [at 11.4 µM].
Same read-out and setting: the value for `COc1ccc(CNC(=O)C(c2ccc(C)cc2)N(Cc2cccs2)C(=O)c2ccc3c(c2)OCCO3)cc1` (stereo not drawn) was -10.3%.
Turning to `CSCC[C@H](NC(=O)CC(C)(C)C)c1nc2ccccc2[nH]1`, the “activity, negative = inhibition” value is -2.27%.
On the same count and under the same terms, to `O=C(Nc1cccnc1Cl)C1c2ccccc2Oc2ccccc21` belongs 9.13%; to `Cc1ncc([N+](=O)[O-])n1CCO`, 0.423% [at 25.6 µM]; to `Cc1ccc(C)c(Cn2c(C(=O)OC(C)C)cc3c2ccn3C)c1`, -10.6%.
On the same count and under the same terms, to `CCOC(=O)c1ccccc1NC(=O)CSc1cccc[n+]1[O-]` belongs -7.26%.
Turning to `COc1ccc(-n2c(=O)c(-c3cccc(F)c3)nc3cncnc32)cc1`, the “activity, negative = inhibition” value was -6.96%.
The same measure, in the same setting: the value for `NNc1nncc2ccccc12` was -9.84%.
As to `Oc1ccc(Cc2nccc3cc(O)c(O)cc23)cc1O`, the AC50 is 1.26 µM (active).
With `O=C(c1cnccn1)N1CCC[C@@]2(CCN(Cc3cc(C(F)(F)F)cc(C(F)(F)F)c3)C2)C1`, the AC50 is 3.16 µM (active).
Take `O=[N+]([O-])c1ccccc1/C=N/n1c(COc2ccccc2)n[nH]c1=S`: the “activity, negative = inhibition” value is -29.2%.
Same read-out and setting: the value for `C=CC[C@@H]1C=C[C@H](O/N=C(\C)CCN2CCc3nc(-c4ccccc4)c(-c4ccccc4)cc3C2)[C@H](CO)O1` was 0.49% [at 11.4 µM].
The same measure, in the same setting: the value for `NC[C@H]1O[C@H](n2cnc3c(N)ncnc32)C[C@@H]1O` was 8.01% [at 11.4 µM]; that for `CCn1c2ccccc2c2cc(NC(=O)C(C)Oc3ccc(OC)cc3)ccc21` (stereo not drawn) was -24.2%; that for `O=C(N/N=C1/C[C@@H](O)[C@@H](O)[C@@H]2[C@H]3C(=O)N(c4ccc(F)cc4F)C(=O)[C@@H]3CC[C@H]12)OCc1ccccc1` was -17.3% [at 11.4 µM].
In the case of `CC(=O)[C@@]1(O)Cc2c(O)c3c(c(O)c2[C@H](O[C@H]2C[C@H](N)[C@H](O)[C@H](C)O2)C1)C(=O)c1ccccc1C3=O`, the “activity, negative = inhibition” value was 0.0095%.
For the molecule `O=c1ccc2cc(O)c(O)cc2o1`, the activity, negative = inhibition was -4.53% [at 25.6 µM].
For `CC1Cc2ccccc2N1Cc1nc2cc(C(F)(F)F)ccc2c(=O)[nH]1` (stereo not drawn), the “activity, negative = inhibition” value is -35.2%.
Still for that read-out and setting: the value for `CCNc1ncc2nc(-c3ccc(OC)cc3)c(=O)n(CCOC)c2n1` was 0.671%.
In the case of `C1COC(NC(C2CC2)C2CC2)=N1`, the AC50 was 0.398 µM (active).
Regarding `COc1ccccc1CNc1ncncc1-c1ccccc1OC`, the AC50 was 10 µM (active).
For the molecule `c1nc(NCCN2CCOCC2)c2cc(-c3ccc4c(c3)OCO4)ccc2n1`, the AC50 is 7.94 µM (active).
Regarding `COc1ccc(C2C(=O)N(C3CCCCCC3)CC(=O)N2Cc2ccccc2)cc1OC` (stereo not drawn), the “activity, negative = inhibition” value was -2.33%.
The same measure, in the same setting: to `CCOc1cc(C#N)c(NC(=O)c2cccnc2)cc1OCC` belongs -7.18%.
The same measure, in the same setting: the value for `CC(=O)N1CCc2cc(S(=O)(=O)CCC(=O)Nc3c(C)n(C)n(-c4ccccc4)c3=O)ccc21` was 9.42%; that for `C[C@H](NC(=O)c1ccc(Cl)c(Cl)c1)c1ccc(-c2ccccc2)cc1` was -1.17% [at 11.4 µM]; that for `O=S(=O)(O)c1cc(O)c2c(O)c(N=Nc3cccc4ccccc34)c(S(=O)(=O)O)cc2c1` was -16% [at 11.4 µM].
The same measure, in the same setting: the value for `CCCCCCCCCCCCCCC/C=C\[C@H](O)[C@@H](NC(=O)CCCCCCCCCCCCC)OC` (tested in a mixture with another compound) was 2.02%; that for `CCC/C=C(\CCC)C(NC(=O)c1ccc(-c2ccccc2)cc1)c1ccc(C(=O)OC)cc1` (stereo not drawn) was 2.92%.
As for `O=C1NCN(c2ccccc2)C12CCN(CCCC(c1ccc(F)cc1)c1ccc(F)cc1)CC2`, the half-maximal activity concentration (AC50) was 10 µM (active) and 1.58 µM (active).
`Cc1cc(SC(C)C(=O)Nc2c(C)n(C)n(-c3ccccc3)c2=O)nc2ccccc12` (stereo not drawn): the “activity, negative = inhibition” value was -1.98%.
On the same count and under the same terms, to `COc1ccc(NC(=O)C2CC(=O)NC3=C2C(=O)CC(C)(C)C3)cc1` (stereo not drawn) belongs 8.12%; to `Cc1cc2nnc(SCCCCN3C(=O)c4ccccc4C3=O)n2c2ccccc12`, -11.6%.
Still for that read-out and setting: to `C[C@H]1COC(=O)[C@H]2CCCN2C(=O)[C@@H](C)COC(=O)[C@H](Cc2ccccc2)NC1=O` belongs 2.57% [at 11.4 µM]; to `CC(C)Cc1nnc(NC(=O)c2ccc([N+](=O)[O-])cc2)s1`, -2.73%.
The same measure, in the same setting: to `Cc1cc(C)cc(OCC(=O)NNC(=O)c2cc(C)[nH]n2)c1` belongs 2.9%.
`Fc1ccc(COc2ccc(Br)cc2CNCc2ccncc2)cc1`: the AC50 (as a rule, the concentration at which the activity in the assay is half-maximal) is 0.126 µM (active).
With `COc1ccc2nccc(SCC(=O)O)c2c1`, the activity, negative = inhibition is -10.3% [at 11.4 µM].
Still for that read-out and setting: the value for `O=c1c(-c2cc(F)cc(F)c2)nc2cnc(N3CCNCC3)nc2n1C1CC1` was -10.9%; that for `Nc1ncnc2c1cnn2-c1ccccc1` was 8.69%; that for `Cc1cccc(Nc2ccccc2C(=O)OCC(=O)NCc2ccco2)c1C` was -14%.
Consider `CC(C)c1ccc(CN(C(=O)C2COc3ccccc3O2)C2CCS(=O)(=O)C2)cc1` (stereo not drawn), for which the half-maximal activity concentration (AC50) is 14.1 µM (active).
Regarding `COc1ccccc1CN1CC[C@@]2(CCCN(C(C)=O)C2)C1`, the AC50 was 3.16 µM (active).
